Compounds with a hit are over-represented: about 3.1% of the library has one in this group of screens.
ALOX12 inhib: 12-hLO (ALOX12) enzyme inhibition; 0.12% of 150,000 active; Potency, µM (series often up to 57.1 µM), for the others: at the top dose activity change, negative = inhibition, actives largely listed as inhibitors; P18054; purified 12-hLO, xylenol orange hydroperoxide absorbance; note: potency is the fitted concentration of half-maximal effect; nearly all actives have a fitted effect of over 55% in size
Target sequence (P18054 whole entry, looked up): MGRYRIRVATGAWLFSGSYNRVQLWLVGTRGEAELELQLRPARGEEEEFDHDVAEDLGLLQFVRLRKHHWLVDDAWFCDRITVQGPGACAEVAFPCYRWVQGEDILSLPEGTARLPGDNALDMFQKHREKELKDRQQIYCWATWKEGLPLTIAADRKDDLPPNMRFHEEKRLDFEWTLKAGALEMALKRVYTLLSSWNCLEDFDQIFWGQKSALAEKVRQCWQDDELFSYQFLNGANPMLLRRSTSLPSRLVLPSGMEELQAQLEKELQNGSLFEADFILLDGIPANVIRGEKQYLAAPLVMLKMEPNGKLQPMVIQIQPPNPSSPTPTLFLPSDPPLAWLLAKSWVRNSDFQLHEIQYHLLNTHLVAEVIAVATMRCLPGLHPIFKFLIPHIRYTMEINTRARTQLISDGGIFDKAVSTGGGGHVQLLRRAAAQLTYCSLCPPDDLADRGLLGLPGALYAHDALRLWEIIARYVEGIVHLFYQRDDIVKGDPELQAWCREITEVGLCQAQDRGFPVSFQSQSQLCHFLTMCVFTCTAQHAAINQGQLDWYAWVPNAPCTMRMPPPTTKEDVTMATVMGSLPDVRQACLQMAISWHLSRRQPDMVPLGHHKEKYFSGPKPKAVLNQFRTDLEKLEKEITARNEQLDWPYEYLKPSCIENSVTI
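Lipoxygenase turnover measured by absorbance at 573 and 405 nm after Fe-XO development. Human 12hLO 150 nM, arachidonate 40 uM, pH 7.0 Hepes buffer with detergent; 15 min compound preincubation, 30 min reaction.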
PNC inhibitor: blocks assembly of the perinucleolar compartment. PC3M PTB-GFP, PNC prevalence imaging, 16 h; active compounds read low. AID 2417. 3.1% of 140,000 active. activity change (PNC), negative = inhibition, % at 10 µM;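 active = readout at or below -70, meaning at least 70% loss of cells showing the perinucleolar compartment, a nuclear body marking cancer cells; inconclusive = readout between -30 and a set limit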;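 note: plate controls were DMSO wells for no effect and camptothecin positive control wells for full effect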
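Compounds are pinned in duplicate onto adhered PC3M cells stably expressing GFP-tagged PTB and incubated 16 h at 37 C. Cells are then fixed, nuclei stained with Hoechst, and PNC-positive cells counted.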
15-hLO-2 inh: blocks human 15-lipoxygenase 2 activity. O15296. purified 15hLO-2, xylenol orange hydroperoxide absorbance. Potency, µM (series often up to 57.1 µM), for inactives: at the highest dose activity change, negative = inhibition, usual class: inhibitors. 0.56% of 110,000 active; note: potency is the fitted concentration of half-maximal effect; nearly all actives have a fitted effect of over 60% in size
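Purified human 15hLO-2 (50 nM final) preincubated with compounds 15 min at room temperature in 25 mM Hepes pH 7.5, 0.01% Triton X-100, then 45 uM arachidonic acid added for 90 min; hydroperoxide detected via ferrous/xylenol orange, 573/405 nm absorbance ratio.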
The depositor's hits bear a star; u = inconclusive; x = not tested or not shown; [ ] = remark or other dose. Unless noted, calls come from the whole dose curve; as a rule, active = well fitted curve in the direction sought with a large enough effect; inconclusive = small, poorly fitted or top-dose-only effect, or another doubt; inactive = no such curve, though single readings can be large; an effect the other way counts as inactive or inconclusive. Unless noted, % is set by controls: 0 for no effect and ±100 for the full control effect.

SMILES | ALOX12 inhib | PNC inhibitor | 15-hLO-2 inh
O=C(NC(=S)Nc1ccc(N2CCCC2)cc1)c1ccccc1[N+](=O)[O-] | -2.3% | -83.0* | x
O=C(c1ccc2ccccc2n1)N1CCN(c2ccccc2O)CC1 | -7.2% | -95.7* | -10.4%
Cn1c(C(=O)NCc2ccccc2)cc2oc3ccccc3c21 | -0.6% | -105.8* | 1.9%
O=[N+]([O-])c1ccc(O)c(/C=N\N=C2c3ccccc3-c3ccccc32)c1 | 0.0% | u | x
C#CCCCC(=S)Nc1ccccc1 | 0.6% | x | -7.5%
CCOc1ccccc1N(CC(=O)Nc1ccc2c(c1)OCO2)S(C)(=O)=O | -6.3% | 8.7 | 2.5%
O=C(Nc1cccc(F)c1)N1CCCC2(CCN(C(=O)c3cc(C(F)(F)F)cc(C(F)(F)F)c3)CC2)C1 | -1.2% | x | 4.0%
Cc1nc(NC(=O)C2CC3CCCC(C2)C3=O)sc1C (centres undefined) | 3.6% | -122.4* | 7.4%[2.29 µM]
CCOc1ccc(C2=NNC(c3cccs3)=Nc3ccc(OC)cc32)cc1OCC | -6.1% | -100.0* | x
Nc1nc(SCC(=O)NCc2ccccc2)n[nH]1 | 0.4% | 19.0 | -6.4%
COc1ccc(-c2coc3cc4oc(=O)cc(C)c4cc23)cc1F | -4.2% | 20.3 | u
O=C(CSc1nc2ccsc2c(=O)n1Cc1ccc(C(=O)O)cc1)NCc1ccco1 | -2.1% | -113.4* | x
Cc1cccc2cc(C3CC(c4ccco4)=NN3S(=O)(=O)c3ccccc3)c(Cl)nc12 (centres undefined) | -2.0% | -91.3* | x
CN(C)c1ccc(CNC(=O)C2(C)C=CCN2C(=O)c2ccccc2)cc1 (centres undefined) | -3.4% | x | -3.5%
Cc1ccc(Oc2nc3c(c(=O)n(Cc4ccccc4F)c(=O)n3C)n2C)cc1 | 1.1% | -84.5* | 2.9%
CC1=C/C(=C\c2ccc3c(c2)OCO3)C(=O)S1 | u | -85.2* | -2.6%
CCC(=O)Nc1ccc(S(=O)(=O)Nc2ccc(Cl)nn2)cc1 | -1.8% | -80.5* | x
Cc1nc2ccccc2n1S(=O)(=O)N(C)C | 6.1% | u | 15.3%
COc1ccccc1NC(=O)c1c(C)oc2c1CCCC2 | 0.4% | -114.1* | x
C#CCCOC(=O)N1C2=NC(C(=O)OC)=C(C(=O)OC)[C@@H]3N(CC#CC)c4ccccc4[C@]23C[C@H]1C(=O)OC | -0.1%[11.4 µM] | x | x
CCN[C@@H]1C[C@H](N)[C@H](O[C@H]2OC(CN)=CC[C@H]2N)[C@@H](O)[C@H]1O[C@H]1OC[C@@](C)(O)[C@@H](NC)[C@@H]1O | -0.7%[25.6 µM] | x | 3.5%[25.6 µM]
CCCCCCCCCCCCCCCCCCOC[C@@H](COP(=O)([O-])OCC[N+](C)(C)C)OC | 3.9% | x | 5.4%
Cc1ccc(CS(=O)(=O)Cc2ccc(C(=O)NCCCN3CCOCC3)o2)cc1 | 4.3% | 18.4 | 5.1%
COc1ccc(C2CC(c3ccccc3)=NN2S(=O)(=O)c2ccccc2)c(OC)c1 (centres undefined) | 8.6% | -8.4 | x
Cc1cccc(C)c1NC(=O)[C@H](C)N | 2.9%[25.6 µM] | x | -4.6%[25.6 µM]
SMILES | ALOX12 inhib | PNC inhibitor | 15-hLO-2 inh
CC[C@@]1(O)C(=O)OCc2c1cc1n(c2=O)Cc2cc3cc(O)ccc3nc2-1 | -15.5% | x | -29.5%
Cc1noc(C)c1C(=O)N1CCC2(CC1)CN(c1ccccc1)C2 | -1.2% | x | 1.4%
CN1CCC(=NNC(=O)CSCc2ccccc2)CC1 | -3.8% | 4.7 | 3.5%
CCn1ncc(C(=O)Nc2cc(C)on2)c1C | 5.9% | 48.7 | -7.7%
CCN(CCCCOC(=O)c1ccc(OC)c(OC)c1)[C@@H](C)Cc1ccc(OC)cc1 | 1.9%[25.6 µM] | x | 17.4%[25.6 µM]
Cc1cccn2c(/C=N/OCc3ccc(F)cc3)c(-c3ccc(Cl)cc3)nc12 | 2.5% | -108.8* | 2.7%
C/C(=N\NC(=O)c1ccc(NS(=O)(=O)c2cccs2)cc1)c1ccc(Cl)cc1 | 1.8% | -89.3* | x
COc1ccc(NC(=O)NC2CCN(C(C)C)CC2)c(OC)c1 | 1.5% | -80.4* | 4.9%
CCNC(=S)NN(c1ccccc1)c1ccccc1 | -8.7% | 38.7 | -13.5%
COC(=O)c1ccc(N)c(N=CC2=C(O)CC(C)(C)CC2=O)c1 | -6.0% | -109.0* | x
O=C(Nc1cccc(Cl)c1)N1CCN(Cc2ccccc2)CC1 | -0.8% | -96.3* | 1.4%
CCOC(=O)Cn1c(-c2nonc2NC(=O)c2ccccc2F)nc2ccccc21 | -5.2% | -107.9* | -8.1%
CN[C@@H]1[C@H](O[C@@H]2O[C@H](C)[C@@](O)(CO)[C@H]2O[C@H]2[C@H](O)[C@H](O)[C@H](N=C(N)N)[C@@H](O)[C@@H]2N=C(N)N)O[C@@H](CO)[C@H](O)[C@H]1O | -0.7%[0.00818 µM] | x | -4.4%[0.0915 µM]
N#Cc1cccc(-c2nc3cnc(Nc4ccccc4)nc3n(C[C@H]3CCCO3)c2=O)c1 | 0.2% | x | -0.8%
Cc1onc(-c2c(F)cccc2Cl)c1C(=O)Nc1ccc(S(=O)(=O)Nc2ncccn2)cc1 | 0.2% | -123.3* | -1.5%
COC(=O)C1=C(C(=O)OC)[C@@H]2Nc3ccccc3[C@@]23C[C@@H](C(=O)OC)N(S(=O)(=O)c2ccc(OC)cc2)C3=N1 | -3.3%[11.4 µM] | x | x
Cc1onc(-c2c(F)cccc2Cl)c1C(=O)NCc1ccccn1 | 0.5% | -21.1 | -3.0%
COC1=NS(=O)(=O)c2ccccc21 | -3.3% | u | x
CN1CC[C@@]2(CCCN(C(=O)c3cccc(F)c3)C2)C1 | 3.8% | x | 4.5%
CC(C)NC(=O)Cn1c(SCC(=O)N2CCCc3ccccc32)nc2ccccc21 | -2.5% | -16.9 | 9.8%
CC1=C(CCC(=O)O)c2cc3nc(cc4[nH]c(cc5[nH]c(cc1n2)c(C)c5C(C)O)c(C)c4C(C)O)C(C)=C3CCC(=O)O (centres undefined) | -6.3% | x | -20.0%
CCOc1ccccc1O[C@@H](c1ccccc1)[C@@H]1CNCCO1 | -5.1% | x | 20.0%
Cc1nc(CCNC(=O)Cc2ccc(Cl)cc2)cs1 | 2.0% | -89.9* | -1.2%
Cc1nc(N2CCOCC2)c2nc(-c3ccccc3)n(CC3CCN(C)CC3)c2n1 | 3.1% | x | 17.7%
O=C(c1ccc2ccccc2n1)N1CCN(c2ccccc2)CC1 | -0.6% | 41.6 | -17.5%
SMILES | ALOX12 inhib | PNC inhibitor | 15-hLO-2 inh
CCCCc1ccc(-c2csc(/C(C#N)=C\c3ccco3)n2)cc1 | -4.9% | -110.6* | x
CCOCC(=O)Nc1ccc(S(=O)(=O)N2CCOCC2)cc1 | 1.8% | -27.7 | -2.9%
S=C(NCCc1ccccc1)NC1CCCCCC1 | u | u | 25.1µM*
COCC1C2CC[C@H]3C(OCc4ccc(OC)cc4)OC[C@]4(C)[C@H]3C2=C(CN4C(=O)OC(C)(C)C)[C@H](C)C1COC (some centres undefined) | -15.1% | x | 12.3%
COc1cccc(CCc2ccccc2OCC[C@@H]2C[C@@H](O)CN2C)c1 | 3.2% | x | 55.7%
Cc1cccc(NS(=O)(=O)c2ccc(NC(=O)CN(c3cc([N+](=O)[O-])ccc3C)S(C)(=O)=O)cc2)c1 | -7.9% | -113.4* | x
CCCCNC(=O)/C(C#N)=C/c1cccnc1 | -0.4% | -105.6* | x
COC(=O)[C@@H]1C[C@@]2(O)[C@@H](O)[C@@H](O)[C@@H](O)C[C@H]2N1Cc1ccc(N2CCOCC2)cc1 | 1.5% | x | 3.8%
CCN1C(=O)C(O)(CC(=O)c2ccccn2)c2ccccc21 (centres undefined) | 2.3% | 27.4 | -4.7%
COCCN(Cc1cc2cc(C)cc(C)c2nc1Cl)C(=O)Nc1ccccc1 | -0.4% | 60.5 | 9.9%
O=c1c(O)c(-c2ccc(O)cc2)oc2ccc(O)cc12 | 0.5% | x | -12.8%
